Bioassay records as filed in PubChem BioAssay.
TDP1 cell CPT – growth inhibition of DT40 Tdp1-/-;hTDP1 cells with camptothecin (screen for TDP1 inhibitors); chicken DT40 Tdp1-/-;hTDP1 cells + 20 nM CPT, ATP luminescence, 48 h; Potency, µM (doses to about 46.2 µM), for the others: at the top dose activity change, negative = growth inhibition, hits mostly inhibitors; 420,000 compounds, 12% hits; AID 686979; also: potency is read from the fitted curve at half-maximal effect; nearly all actives have a fitted effect of over 55% in size
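Cell growth measured by CellTiter-Glo luminescence after a minimum 48 h, 37 C compound exposure with 20 nM CPT in Tdp1-knockout DT40 cells stably expressing hTDP1, seeded 400/well; qHTS titration format.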
DT40 TDP1 no CPT – qHTS for Inhibitors of human tyrosyl-DNA phosphodiesterase 1 (TDP1): qHTS in cells in absence of CPT. AID 686978, 2013. 420,000 compounds, 15% hits. Potency, µM (series often up to 46.2 µM), for inactives: top-dose activity change, negative = growth inhibition, most hits filed as inhibitors. DT40 Tdp1-/- hTDP1 cells, no CPT, ATP luminescence, 48 h; also: potency is read from the fitted curve at half-maximal effect; nearly all actives have a fitted effect of over 55% in size
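Chicken DT40 Tdp1-/- cells stably complemented with human TDP1 were seeded at 400 cells/well with DMSO in place of 20 nM camptothecin. After compound pinning, cells grew at least 48 hr at 37 °C; viability read by CellTiter-Glo luminescence.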
HT1080NT lethal – kills 2HG-producing HT-1080-NT fibrosarcoma cells | HT-1080-NT fibrosarcoma viability, CellTiter-Glo ATP luminescence, 48 h | Potency, µM (doses to about 46.1 µM), for inactives: at the top dose activity, negative = less viability, usual class: cytotoxic | 360,000 compounds, 1.6% hits;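 also: NT is the 2HG producing partner of a matched IDH1 knockdown line; potency is read from the fitted curve at half-maximal effect; 0% = DMSO-treated cells and -100% = media-only wells without cells; nearly all actives have a fitted effect of over 55% in size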
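Read-out is CellTiter-Glo luminescence after 10 minutes at room temperature, following 48 hours' compound treatment of HT-1080-NT cells (750 cells/well, RPMI, 5% FBS, 37 degrees C).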
HT1080 IDH1KD tx – toxicity to HT-1080 IDH1 knockdown cells (counter line); HT-1080 IDH1 knockdown viability, ATP luminescence, 48 h; Potency, µM (doses to about 46.1 µM), for inactives: at the top dose activity, negative = toxicity, usual class: cytotoxic; 360,000 compounds, 2% hits;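 also: potency is read from the fitted curve at half-maximal effect; 0% = DMSO wells and -100% = cell-free medium wells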
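Cytotoxicity counter-line: IDH1KD HT-1080, 48 h, CellTiter-Glo. Curves classed by r2, magnitude and activity.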
IL-1B inflam inh – inhibitors of inflammasome signaling (IL-1 beta secretion); activity change, % at 57.5 µM; THP-1 LPS/ATP IL-1B secretion, AlphaLISA, 16 h; hits give low values; 360,000 compounds, 4.7% hits; in the data active = activity change below about -50%; inconclusive = mostly about -30% to -49%
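Secreted IL-1B measured by AlphaLISA bead assay after 16 h compound exposure of THP-1 cells; compounds (final up to 57.5 uM) added 1 h before LPS (250 ng/mL) and ATP (1.25 mM) stimulation; lower signal means less secretion.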
ELG1 DNA repair – ELG1-dependent DNA repair inhibition; HEK293T ELG1-luciferase reporter, luminescence, 16 h; DNA damage induced by 5-fluorouridine; Potency, µM (series often up to 46.1 µM), without a hit: at the highest dose activity change, negative = inhibition, usual class: inhibitors; 330,000 compounds, 2.3% hits; AID 504467; also: potency is read from the fitted curve at half-maximal effect; nearly all actives have a fitted effect of over 55% in size
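Cells (2,000 per well) received 5-fluorouridine plus test compound or DMSO and were incubated 16 hr at 37 °C, 5% CO2. Luciferase activity was read by luminescence 30 min after ONE-Glo addition; signal suppression marked inhibition of damage-induced ELG1 function.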
Numbers without * were called inactive; ? = inconclusive; . = no result given. This is a sample that favours compounds with a hit; in the whole collection about 19% have one here. Unless noted, calls follow the shape of the dose curve; as a rule, active = well fitted curve in the direction sought with a large enough effect; inconclusive = small, poorly fitted or top-dose-only effect, or another doubt; inactive = no such curve, though single readings can be large; an effect the other way counts as inactive or inconclusive. Unless noted, % is scaled to controls: 0 for no effect and ±100 for the full control effect.

SMILES	TDP1 cell CPT	DT40 TDP1 no CPT	HT1080NT lethal	HT1080 IDH1KD tx	IL-1B inflam inh	ELG1 DNA repair
COc1ccc(C2(C)NC(=O)N(CC(=O)Nc3ccc4c(c3)CCC4)C2=O)cc1OC (stereo not given)	2%	-3%	-16%	0%	-21	-14%
Cn1c(=S)c2[nH]c(SCCN3CCCC3)nc2n(C)c1=O	?	23µM*	-3%	-4%	29	?
CN1CCN(CCNC(=O)c2ccc3nc(-c4ccc(F)cc4)c(-c4ccc(F)cc4)nc3c2)CC1	?	?	18µM*	23µM*	-53*	1%
COc1cc(/C=N/n2cnnc2)ccc1Oc1nc(Cl)ncc1F	16µM*	?	4%	-1%	-18	?
CCOc1ccc(-c2nc(C#N)c(N3CCN(Cc4ccccc4)CC3)o2)cc1	?	12µM*	1%	-6%	-5	?
Cc1ccc(C)c(NS(=O)(=O)c2ccc3c(c2)n(C)c(=O)n3C)c1	-20%	-16%	.	.	.	.
NC(=O)CC(NC(=O)Cc1ccc(Br)cc1)c1ccc(N2CCN(c3ccccc3)CC2)c([N+](=O)[O-])c1 (stereo not given)	16µM*	?	-29%	-24%	20	-7%
Cc1ccc(C(C)C)c(OCc2nc(-c3nonc3N)no2)c1	16µM*	7.3µM*	-7%	-28%	?	?
Cc1cc(C)n2cc(CSc3nnc(-c4ccccc4)c(-c4ccccc4)n3)nc2n1	21µM*	23µM*	-1%	5%	0	.
C/C(=N\NC(=O)c1ccccc1O)c1c(O)cc(C)oc1=O	?	?	?	10µM*	69	?
Cc1[nH]n(-c2ccccc2)c(=S)c1C=NCCCN=Cc1c(C)[nH]n(-c2ccccc2)c1=S	?	-17%	-3%	-13%	-97*	?
O=C1C=CC(c2c[nH]c3ccccc23)CC1 (stereo not given)	?	16µM*	?	?	-108*	.
CCN(C(=O)Cn1c(=O)n(Cc2ccccc2)c(=O)c2c1c1cc(OC)ccc1n2C)c1ccccc1	2%	1%	.	.	.	.
C(=C\c1ccccc1)/CN1CCN(C(c2nnnn2C2CCCCC2)C2CC2)CC1 (stereo not given)	?	16µM*	?	?	-5	.
O=S(=O)(c1ccccc1)c1nc(-c2ccccc2Cl)oc1NCCCN1CCOCC1	?	23µM*	-16%	-33%	-67*	?
COc1ccc(Cn2c3nc4ccccc4nc3c3c(=O)n(Cc4ccco4)c(C)nc32)cc1	.	.	.	.	.	-1%
COc1ccccc1C(=O)COC(=O)c1ccc(Cl)nc1	5%	?	9%	8%	1	?
COc1cc(C)ccc1OCCCCOc1ccccc1C(C)=O	1.8µM*	?	9%	0%	8	-8%
COc1ccc(S(=O)(=O)N2CCCCC2)cc1NC(=O)c1ccc([N+](=O)[O-])o1	15µM*	21µM*	7%	-6%	.	?
Cc1cccc(N2CCN(C(=O)CCS(=O)(=O)c3ccc(Br)cc3)CC2C)c1 (stereo not given)	?	?	-3%	-6%	-6	?
CCN(CC)c1ccc2c(C)c(Cl)c(=O)oc2c1	-2%	?	-12%	-4%	19	?
CCCC(=O)N1CC(=O)Nc2ccc(C)cc2C1c1ccccc1 (stereo not given)	5%	-5%	9%	13%	30	0%
O=C(NN1C(=O)c2ccccc2NC1c1ccoc1)c1ccccc1 (stereo not given)	-4%	3%	6%	9%	-4	?
